Results on 40 compounds are retold here after PubChem BioAssay (NCI).

The panel holds about 83,000 compounds, 20% with a hit somewhere; the sample as a whole holds those more often.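 Percent growth is the endpoint: 0 to 100 indicates growth inhibition (40 means 60% inhibition), 0 means no net growth, and negative values indicate cell death.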 Values without a mark were called inactive. Calls of active or inactive are those of the source.

This test concerns U251 CNS. In words: NCI-60 one-dose screen, 48 h (100 = growth as untreated, 0 = no growth, -100 = all killed). Particulars: 10 µM unless noted. The procedure:
Growth inhibition of the U251 human tumor cell line is measured as a screen for anti-cancer activity. Cells are grown in 96 well plates and exposed to the test compound for 48 hours. Compounds are tested at a single concentration, which is 10^-5 M for most compounds. The reported endpoint is percent growth (GI% or GIPRCNT), where numbers from 0 - 100% represent growth inhibition, and numbers from -100% - 0 represent cell death. For example, a value of 40 represents 60% growth inhibition. A value of 0 means no net growth occurred over the course of the experiment. A value of -40 indicates 40% of cells at the beginning of the experiment died by the end of the experiment. A value of -100 means all cells are dead at the end of the experiment.
NCI-60 Human Tumor Cell Lines Screen was performed using the standard one-dose NCI protocol, which is described in more detail at https://dtp.cancer.gov/discovery_development/nci-60/default.htm.
Compounds with GIPRCNT values below 10 were considered active. Activity score was based on GIPRCNT using the following formula: […]
Score is 0 for GIPRCNT values of 100 or above, 50 for GIPRCNT values of 0, and 100 for GIPRCNT values of -100.
As for `CCCCn1c(NC(C)=O)c(S(=O)(=O)c2ccccc2)c2nc3ccccc3nc21`, the growth is 103%.
Take `O=S(=O)(N=C1C(Cl)=C(Cl)C(=NS(=O)(=O)c2ccccc2)C(Cl)=C1Cl)c1ccccc1`: the growth was 59.8%.
On to `O=C(/C=C/c1ccccc1)N(C1CCCCC1)C1CCCCC1`, for which the growth was 84.3%.
For `Nc1c(C(=O)Nc2cccc3ncccc23)sc2nc3c(cc12)CN(Cc1ccccc1)CC3` the value was 88%.
On to `CCN(CC)CCOc1ccc(/C(=C(\C)Cc2ccc(OC)cc2)c2ccc(OC(=O)NCc3ccccc3)cc2)cc1`, for which the growth was 32.4%.
The result for `COC12C=C/C(=C(/C(=O)OCc3csc(SC)n3)C(=O)CCCCCCCCC3(OC)C=C/C(=C(/C(=O)OCc4cnc(SC)s4)C(=O)CCCCCCCC1)O3)O2` (stereo not given) reads 36.9%; that for `O=C(CN1C(=O)S/C(=C\C(Cl)=C\c2ccccc2)C1=O)NC1CCS(=O)(=O)C1` (stereo not given), 81.6%; that for `Cc1c2ccccc2nc2cc3c(cc12)[C@H]1CC[C@]2(C)C(=O)CC[C@H]2[C@@H]1CC3`, 92%.
Consider `CCN(CC)CCN1C(=O)c2c(c3c4ccccc4[nH]c3c3ccc4ccccc4c23)C1=O`, for which the growth is -89.3% (active).
With `COCCn1cc(-c2nc(-c3c[nH]c4ncccc34)cs2)c2ccccc21`, the growth was 72%.
For `CC(C)NS(=O)(=O)/N=C1\NC(=O)NC1=C(Cl)Cl` the value was 90.6%; for `CC/C(=C(/c1ccc(O)cc1)c1ccc(OCCN2CCCCC2)cc1)c1ccc(OC)cc1`, 8.72% (active).
For `O=c1oc2c(cnc3ccccc32)cc1-c1cccc(Cl)c1`, the growth is 98.2%.
`N#Cc1c(-c2ccccc2)nc2c(c(-c3ccc(Cl)cc3)nn2-c2ccccc2)c1-c1ccc([N+](=O)[O-])cc1`: the growth is 95.3%.
With `CCN1C(=O)N(c2ccccc2)C2NC(=S)N(/N=C/C=C/c3ccccc3OC)C21` (stereo not given), the growth was 15.6%.
`CN1CCOCCN(C)Cc2ccc3ccc(cc3c2)CN(C)CCOCCN(C)Cc2ccc3ccc(cc3c2)C1`: the growth is 80.7%.
Take `c1ccc2cc(Cn3cc(CSc4nc5ccccc5s4)nn3)ccc2c1`: the growth was 95.6%.
Consider `Oc1nc(NCc2ccccc2)sc1/C=C1\C=Nc2ncccc21`, for which the growth was 51.1%.
`CCOC(=O)c1[nH]cc2c1CCc1sc(Nc3ccccn3)nc1-2`: the growth was 69%.
As to `CC1=C2[C@@H](CC1)[C@]1(C)O[C@@](C3CCNCC3)(C[C@H]1OC(=O)CO)[C@H]2OC(=O)/C=C/c1ccccc1`, the growth was 44.3%.
With `CC(O)CNC(Cc1ccccc1)c1ccc2c(c1)OCO2` (stereo not given), the growth was 97.3%.
Turning to `N=C(N)c1ccc(-c2ccc(-c3ccccc3)o2)o1`, the growth was 10.3%.
For `CC(C)=CC(=O)N[C@H]1CC[C@]2(C)C3CC[C@]4(C)C(C(C)N(C)C)=CCC4C3CCC2[C@H]1O` (stereo not given in full), the growth is 51.5%.
Regarding `c1cc(OCCCCCOc2cccc(-c3nc4ccccc4[nH]3)c2)cc(-c2nc3ccccc3[nH]2)c1`, the growth is 6.76% (active).
The result for `C=C1C(=O)O[C@H]2[C@H]1CC/C(COC(=O)/C=C\C(=O)NCc1ccc(Cn3c(=O)sn(CCCCl)c3=O)cc1)=C\CC[C@@]1(C)O[C@@H]21` reads 79.6%.
For `CN1CCN(c2ccc(NC3=CC(=O)c4ncncc4C3=O)cc2)CC1` the value was -82.3% (active); for `Nc1cc(C(=O)O)cc(-n2c(O)c(C=C3N=c4ccccc4=N3)sc2=S)c1`, 107%.
`CCOC(=O)C1=C(c2ccccc2)N=C2N(c3ccccc3)N=C(C(C)=O)N2C1c1ccc(F)cc1` (stereo not given): the growth was 103%.
The result for `O=C(/C=C/C12c3ccccc3C(c3ccccc31)C1C(=O)NC(=O)C12)c1ccc(Cl)cc1Cl` (stereo not given) reads 7.87% (active); that for `CCCCCc1ccc(S(=O)(=O)Nc2ccc3nc(N)oc3c2)cc1`, 71.5%.
Consider `C(=C(\C1=NCCN1)n1ccc2ccccc21)/c1ccccc1`, for which the growth is 94.6%.
`COc1ccccc1S(=O)(=O)Nc1ccc2c3c(cc(CCC(=O)NCCCCNc4cccc5c4C(=O)N(C4CCC(=O)NC4=O)C5=O)cc13)C(=O)N2C` (stereo not given): the growth was 61.4%.
The result for `N#Cc1ccc(/C=C/c2cn(-c3ccccc3)nc2-c2cccc([N+](=O)[O-])c2)cc1` reads 46.7%; that for `COc1nc(/C=C\Nc2ccc3c(c2)OCCOCCOCCOCCO3)nc(OC)n1`, 103%.
The result for `Cc1cccc(N=Nc2cccc(C)c2)c1` reads 106%; that for `COC(=O)c1c2c(c(C)[n+]([O-])c1C)C(=O)C(NCc1ccccc1)=CC2=O`, 1.71% (active).
On to `O=C1c2cccnc2C(=O)c2c1c(C(=O)OCCc1ccccn1)c1ccccn21`, for which the growth was -82.5% (active).
For `O=C1NC(=O)C(c2coc3cc(Br)ccc23)=C1c1c[nH]c2ccccc12` the value was 29.6%; for `Cn1cc(-c2csc(-c3cn(C)c4ccccc34)n2)c2cnccc21`, -48.7% (active).
Consider `COc1cc(/C=C/C(=O)c2cccc(-n3cc(-c4ccc(Cl)cc4)[nH]c3=O)c2)ccc1O`, for which the growth is 32.4%.
